Bioassay records (PubChem)
Hits are enriched below; roughly 2.4% of the tested compounds scored in any of these assays.
NOD2-RIPK2 inh = NOD2-RIPK2 binding disruptors in cells, primary screen, fluorescence, CHO cells, BLA complementation. 360,000 compounds, 0.38% hits. CCF4 ratio. Receptor-interacting serine/threonine-protein kinase 2 (Homo sapiens), O43353. inhibition, % at 4.98 µM; in the data active = inhibition above about 21%;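 note: 0% = vehicle only and 100% = reference blocker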
ABHD5-PLIN5 inh = ABHD5-PLIN5 interaction inhibitors, primary screen, cell lysate, split luciferase complementation, luminescence; Perilipin-5 (Homo sapiens) + 1-acylglycerol-3-phosphate O-acyltransferase ABHD5 (Homo …; Split G. princeps luciferase complementation, 4 h; inhibition, % at 4 µM; 360,000 compounds, 0.78% hits; AID 602281, 2012;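 active = inhibition above the mean inhibition across every tested compound plus 3 SD, cut at about 22% in these data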;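 note: 0% = DMSO only wells and the 100% control is not disclosed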
CRFBP-R2 block = antagonists of CRF-BP/CRF-R2 complex, primary screen, cell-based, HEK293, calcium dye fluorescence, uHTS | CRF-induced calcium fluorescence | inhibition, % at 11.8 µM | 350,000 compounds, 0.59% hits | AID 588475, 2011;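 active = inhibition of the ligand-induced calcium signal above about 50% at the single tested concentration, limit read from the data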
TLR9-MyD88 block = inhibitors of TLR9-MyD88 association in cells, primary screen, cell-based, CHO, BLA complementation, fluorescence | Toll-like receptor 9 (Homo sapiens) + Myeloid differentiation primary response protein … | CCF4 FRET ratio | inhibition, % at 4.98 µM | 340,000 compounds, 0.21% hits | AID 504734, 2011;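 active = inhibition above the mean over all tested compounds plus 3 SD, cut at about 21% in these data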;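 note: 0% = DMSO only wells and 100% = clavulanate BLA inhibitor control wells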
HTR2A ag = mouse Htr2a agonists via beta-arrestin recruitment, primary screen, cell-based, luminescence. CHO-K1 mHTR2A beta-arrestin complementation; percent of 30 µM serotonin response. 360,000 compounds, 0.66% hits. AID 624169, 2012. activation, % at 7.6 µM;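 active = activation above a run cutoff, the mean activation of all tested compounds plus 3 SD, cut at about 14% in these data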;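 note: 0% = plate median of compound wells and 100% = 30 µM serotonin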
TLR4 MyD88 comp = inhibitors of TLR4-MyD88 association in cells, primary screen, cell-based, HeLa CL3-4, BLA complementation, FRET ratio | Toll-like receptor 4 (Homo sapiens) + Myeloid differentiation primary response protein … | HeLa CL3-4 TLR4/MyD88 BLA complementation | inhibition, % at 8.4 µM | 200,000 compounds, 0.18% hits | AID 861, 2007; in the data active = inhibition above about 25%;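 note: 0% = vehicle and 100% = reference inhibitor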
Active calls of the source: *; / = no result shown.

SMILES	NOD2-RIPK2 inh	ABHD5-PLIN5 inh	CRFBP-R2 block	TLR9-MyD88 block	HTR2A ag	TLR4 MyD88 comp
O=C(Nc1cccc(NC(=O)c2cc([N+](=O)[O-])ccc2Cl)n1)c1cc([N+](=O)[O-])ccc1Cl	3	8	-11	0	21*	/
Oc1sc(C=Nc2ccc(F)cc2)c2ccccc12	-6	-5	-88	11	-4	17
Cc1ccccc1-n1ncc2c1CC(C)(C)CC2NC(=O)C1CCC1 (stereo not drawn)	3	1	-16	0	2	/
O=C(COc1cc(Cl)ccc1Cl)N1CCNC1=O	-10	4	51*	3	4	/
O=c1c(-c2ccccc2)nc2ccccc2n1C(c1ccccc1)c1nc2ccccc2[nH]1 (stereo not drawn)	-18	16	/	/	-2	/
O=C(Nc1c(-c2ccc(Cl)cc2)[nH][nH]c1=O)c1ccc(Br)cc1	-3	-47	/	/	0	/
CCOC(=O)C1CCN(Cc2ccc(OC)c(C)c2OC)CC1	-3	4	-14	2	-1	-6
CCOc1ccc(-c2nc(N)ncc2Oc2cccc(OC)c2)c(O)c1	11	-7	54*	-3	9	-13
Cc1ccc(OCc2nc3ccccc3n2C(C)C(=O)Nc2c(C)cccc2C)cc1 (stereo not drawn)	3	1	/	/	-1	/
COc1ccc(CNc2oc(COc3ccccc3)nc2C#N)cc1	8	5	52*	6	-9	-4
O=C(O)c1ccc(CSc2nnc(-c3ccccc3Br)o2)cc1	-13	6	2	-7	16*	/
Cc1ccc(-c2cc(C(=O)Nc3nccs3)c3ccccc3n2)o1	-2	11	-37	-4	3	2
COc1ccc(/C=N/Nc2ccc([N+](=O)[O-])cc2)cc1Cn1cc([N+](=O)[O-])cn1	-1	-1	-23	12	-6	17
OCCNc1ncnc2c1ncn2[C@H]1CN(Cc2ccc3c(c2)OCO3)C[C@@H](CO)O1	-3	-3	/	/	-2	/
N#C/C(=C/c1ccc(N2CCOCC2)o1)c1ccc(Br)cc1	25*	63*	-23	6	6	16
CCN(CC)C1Oc2cc3c(cc2C(c2cccc(OC)c2O)C1C)OCO3 (stereo not drawn)	1	-1	120*	-2	4	/
CCOC(=O)Cn1c(=O)oc2cc(S(=O)(=O)NC(C)(C)CC)ccc21	-4	-2	89*	-7	-4	/
COc1ccc([N+](=O)[O-])cc1Nc1ncnc2ccccc12	2	1	26	4	0	-6
COc1cccc(NC(=O)Cc2ccccc2)c1	-10	0	7	0	-4	1
CCOC(=O)[C@]12CCCC=C1N(CCC1=CCCCC1)C(=O)[C@H](CC(=O)N1CCN(C(=O)C3CC3)CC1)C2	-2	-3	/	/	-9	/
C=C1C(=O)CC2=C1[C@](Cc1ccc(F)cc1)(C(=O)OC)N(C(=O)c1ccccc1)C2	0	7	/	/	3	/
COc1ccc(S(=O)(=O)Nc2nc3ccccc3nc2NCc2ccc3c(c2)OCO3)cc1	-6	-2	57*	-4	7	-2
COc1ccccc1OCC(=O)NNC(=O)c1cnccn1	4	5	56*	2	-2	5
O=C1NC(=Nc2ccccc2Cl)S/C1=C\c1cccc([N+](=O)[O-])c1O	5	6	53*	10	-6	/
Cc1ccc2nc(NNC(=O)c3ccc(S(=O)(=O)N4CCc5ccccc5C4)cc3)sc2c1	2	34*	-18	14	9	7
SMILES	NOD2-RIPK2 inh	ABHD5-PLIN5 inh	CRFBP-R2 block	TLR9-MyD88 block	HTR2A ag	TLR4 MyD88 comp
COc1ccc(CCNC(=O)C(F)(F)F)cc1S(N)(=O)=O	-1	-2	/	/	-2	/
COc1cc(CNc2ccccc2SC)cc(OC)c1OC	-2	-6	73*	8	0	1
O=C(CCc1ccccc1)Nc1c(F)cccc1F	-1	-2	52*	2	1	0
Clc1cccc(OCCN2CCN(CCOc3cccc(Cl)c3)CC2)c1	-6	23*	-2	-13	-10	-5
O=C1CSC(c2ccccc2F)N1c1cc(Cl)ccc1O (stereo not drawn)	10	-3	53*	-7	0	-12
O=C(Cn1cc(COc2ccc(Cl)c(Cl)c2)nn1)NS(=O)(=O)c1ccccc1OC(F)(F)F	2	3	/	/	1	/
Cc1cc(C)n(C(=O)CNC(=O)c2ccccc2Br)n1	0	3	97*	8	-6	/
Cc1cc2n(n1)C(c1ccccc1)CC(c1ccc(Br)cc1)=N2 (stereo not drawn)	22*	-5	-28	24*	1	-10
COC(=O)[C@]12CCCCC=C1N(Cc1ccco1)C(=O)[C@H](CC(=O)NCC13CC4CC(CC(C4)C1)C3)C2	2	8	/	/	6	/
COC(=O)[C@]12CCCCC=C1N(Cc1ccc(Cl)cc1Cl)C(=O)[C@H](CC(=O)NCC1CCCCC1)C2	-2	-13	/	/	-4	/
CC1=NN(c2cccc(C(=O)O)c2)C(=O)/C1=C\C=C\c1ccco1	-19	14	9	-7	1	-6
CCOC(=O)C1(C(=O)OCC)CCN(S(=O)(=O)c2ccccc2)CC1	-9	8	69*	6	-5	/
O=C(O)/C=C/c1cccc(OCc2ccccc2)c1	-3	-8	-11	-5	-3	-2
CS(=O)(=O)c1ccc(C(=O)Nc2nc(-c3ccco3)c(-c3ccco3)s2)cc1	-15	22*	-9	10	8	/
COc1cc(OC)nc(Nc2nc(C(N)Cc3ccc(C(F)(F)F)cc3)cs2)n1 (stereo not drawn)	21	4	/	/	6	/
Cc1cc(SCC(=O)c2ccc(Cl)cc2)nc(=O)[nH]1	-7	-21	81*	2	0	/
CC(Sc1ccc(Cl)cc1)C(=O)Nc1ccccc1-c1ccccc1 (stereo not drawn)	11	-5	-8	-14	-6	-4
COC(=O)/C=C1\OCc2cccc(C)c21	-4	5	/	/	3	/
CCOC(=O)C1=CCN(S(=O)(=O)c2ccccc2Br)C1c1ccc(Cl)c(Cl)c1 (stereo not drawn)	-2	-9	/	/	-1	/
N/C(=N\OC(=O)COc1ccc(Br)cc1)c1ccncc1	-15	-7	59*	-20	1	-16
